Test results from PubChem BioAssay AID1497 (Sanford-Burnham Center for Chemical Genomics, 2009).
About 500 (0.54%) of roughly 93,000 compounds were called active. The entries come from a sample that favours actives as a whole. A number with no mark means an inactive call.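 How the source made its calls: active means primary inhibition of 50% or more at 10 µM, then 40% or more on retest; inactive means the rest.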

Molecular target: Integrin beta-2 (Homo sapiens) + Integrin alpha-M (Homo sapiens) (UniProt P05107+P11215)
Assay: antagonists of integrin CD11b/CD18-fibrinogen binding – K562 cells, luminescence, primary screen (AID 1497)
Conditions: K562 CD11b/CD18 adhesion to fibrinogen, ATPlite luminescence; at 10 µM; hits give high values; Mn2+ added to activate the integrin

Integrin beta-2 (Homo sapiens) + Integrin alpha-M (Homo sapiens), sequence (P05107 whole entry, looked up, other chains not shown): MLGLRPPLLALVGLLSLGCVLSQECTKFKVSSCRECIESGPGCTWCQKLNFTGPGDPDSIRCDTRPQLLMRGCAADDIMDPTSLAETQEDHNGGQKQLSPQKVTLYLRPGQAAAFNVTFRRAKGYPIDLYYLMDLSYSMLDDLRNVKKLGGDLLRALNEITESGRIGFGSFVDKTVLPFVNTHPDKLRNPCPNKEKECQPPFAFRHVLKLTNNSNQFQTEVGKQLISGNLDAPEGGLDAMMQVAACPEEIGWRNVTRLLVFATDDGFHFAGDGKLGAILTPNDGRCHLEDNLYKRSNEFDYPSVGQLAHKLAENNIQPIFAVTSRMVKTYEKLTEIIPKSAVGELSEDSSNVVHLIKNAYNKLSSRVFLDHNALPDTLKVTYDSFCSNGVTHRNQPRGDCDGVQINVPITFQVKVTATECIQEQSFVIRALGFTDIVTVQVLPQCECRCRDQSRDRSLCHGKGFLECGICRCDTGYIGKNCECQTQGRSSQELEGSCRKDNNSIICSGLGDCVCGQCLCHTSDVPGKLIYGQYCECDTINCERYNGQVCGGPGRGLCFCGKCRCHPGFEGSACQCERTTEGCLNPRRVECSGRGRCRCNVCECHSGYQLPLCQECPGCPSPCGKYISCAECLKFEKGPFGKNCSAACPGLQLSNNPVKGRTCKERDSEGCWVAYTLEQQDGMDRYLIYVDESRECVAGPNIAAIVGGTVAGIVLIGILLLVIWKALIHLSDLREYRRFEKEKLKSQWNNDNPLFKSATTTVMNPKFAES

Row | SMILES | inhibition
1 | CCCCCCc1cc2cc(-c3nnc(-c4ccccc4)o3)c(=O)oc2cc1O | 94% (active)
2 | COc1ccc([N+](=O)[O-])cc1NC(=O)C(C)OC(=O)C1c2ccccc2Oc2ccccc21 (stereo not given) | 26.5%
3 | COc1ccc(Cl)cc1NC(=O)[C@@H]1CCCN1C(=O)c1cccs1 | -14.3%
4 | Fc1ccc2[nH]c3c(N4CCSCC4)ncnc3c2c1 | 81.7% (active)
5 | Cc1cc(Br)ccc1SCC(=O)OCC(=O)NCc1ccc2c(c1)OCO2 | 10.7%
6 | COc1ccccc1OCCC(=O)OCC(=O)NCc1ccccc1 | 5%
7 | CCOc1cccc(C(=O)Nc2cccnc2)c1 | -2.2%
8 | CCCn1c(SCC(=O)Nc2ccc(C)c(S(=O)(=O)N3CCOCC3)c2)n[nH]c1=O | -10.9%
9 | Cc1cc(N2CCN(Cc3ccc4c(c3)OCO4)CC2)n2ncnc2n1 | -10.2%
10 | COc1ccc(C(CC(=O)Nc2ccc(C)cc2)NC(=O)C(F)(F)F)cc1 (stereo not given) | -24.1%
11 | COc1ccc2nc(SCc3ccccc3)nc(C)c2c1 | 1.5%
12 | COc1ccc(C(=O)Nc2ccc(CN3CCOCC3)cc2)cc1 | -3.3%
13 | Cc1ccc(CSCC(N)C(=O)O)cc1 (stereo not given) | -2%
14 | CCOC(=O)/C(C#N)=C/c1ccc(N2CCN(Cc3ccccc3)CC2)cc1 | 82.1%
15 | COCCOCCn1cnc2ccccc21 | 2.3%
16 | Cc1ccc(N/N=C2\COC(C)(C)CC2=O)cc1 | 4.6%
17 | CCOC(=O)c1cc(NC(=O)c2cccnc2)cc(C(=O)OCC)c1 | -52.6%
18 | O=c1oc2cc(O)ccc2cc1-c1ccc(F)cc1 | -2.5%
19 | O=C(COC(=O)Cc1ccc(F)cc1)Nc1cc(S(=O)(=O)N2CCOCC2)ccc1N1CCCC1 | -0.6%
20 | COc1ccc(CCNC(=O)CSc2nc(-c3ccc(OC)c(OC)c3)ccc2C#N)cc1 | 18.5%

Row | SMILES | inhibition
21 | COc1cc(OC)c(C(=O)OC(C)C(=O)Nc2cc(C(F)(F)F)ccc2Cl)cc1OC (stereo not given) | 26.7%
22 | Cc1cccc(NC(=O)Cn2c(=O)n(Cc3ccccc3)c(=O)c3c(C)c(C)sc32)c1 | -17.5%
23 | Cc1c(Br)c([N+](=O)[O-])nn1CC(=O)Nc1sc2c(c1C(=O)OC(C)C)CCC(C)C2 (stereo not given) | -9.3%
24 | Cc1ccc2nc(SCc3cn4c(C)cc(C)nc4n3)[nH]c2c1 | -5.6%
25 | Cc1ccc(/C=N/NC(=O)CNC(=O)COc2ccccc2)o1 | -10.5%
26 | Nc1nnc(SCC(=O)Nc2ccc3nc(SCC(=O)Nc4ccccc4)sc3c2)s1 | 74%
27 | CCc1nc(C)cn1S(=O)(=O)c1cc(OC)c(C)cc1C | 51.2% (active)
28 | Cc1nn(-c2ccccc2)c(C)c1/C=C/C(=O)OC(C)C(N)=O (stereo not given) | -9.1%
29 | Cc1nc(CNS(=O)(=O)c2cccnc2)cs1 | -2.1%
30 | CCCN1CNC(=S)N(CCc2ccccc2)C1 | -28.3%
31 | CC1(c2cccc([N+](=O)[O-])c2)CC(C)(C)N(C(=O)c2ccccc2)c2ccccc21 (stereo not given) | 12.3%
32 | O=C(CCCCCNC(=O)c1ccccc1)N/N=C/c1ccccc1 | 9.3%
33 | COc1ccc(CCNc2cc(C)nc3c(-c4ccc(Cl)cc4)c(C)nn23)cc1OC | 2.7%
34 | COc1ccc(Cn2c(=O)sc3ccccc32)cc1OC | 75.8% (active)
35 | COc1ccc(Br)cc1CN(C)CC(=O)Nc1cc([N+](=O)[O-])ccc1OC | 33.8%
36 | CCn1c(SCC(=O)Nc2ccc(C)cc2)nc2nc3c(cc2c1=O)CCCC3 | 2.8%
37 | Cc1sc2ncnc(Sc3nc4ccccc4s3)c2c1C | -5.9%
38 | O=c1c(Cl)c(NCc2ccc(F)cc2Cl)cnn1C12CC3CC(CC(C3)C1)C2 | -4%
39 | CC(C)Nc1nnc(SCC(=O)/C=C2\N(C)c3ccccc3C2(C)C)s1 | 21.6%
40 | CCCCc1ccc(NC(=S)N2CCCC(CO)C2)cc1 (stereo not given) | -5.8%

Row | SMILES | inhibition
41 | O=C(CSc1nc2ccccc2c(=O)n1CCCO)N1CCc2ccccc21 | 21.1%
42 | CCCC/C(C)=N/NC(=O)NC1CCCCC1 | 5.3%
43 | COC(=O)c1cc(Cl)c(NC(=O)c2ccco2)cc1OC | -6%
44 | Cc1cc([N+](=O)[O-])ccc1NC(=O)C1CCCO1 (stereo not given) | 24.2%
45 | O=C(OCc1ccc(Br)cc1)c1cccc(-c2nnc(-c3ccccc3)o2)c1 | 6.5%
46 | CCCc1ccc(-c2c(C)sc(NC(=O)c3ccnn3C)c2C#N)cc1 | 62.4% (active)
47 | COCCCNC(=O)Cn1cc(/C=C(\C#N)C(=O)N2CCN(c3ccccc3)CC2)c2ccccc21 | 21.8%
48 | O=[N+]([O-])c1ccc(N2CCN(S(=O)(=O)c3ccccc3)CC2)cc1N1CCc2ccccc2C1 | -22.4%
49 | O=C(Nc1cccc(F)c1)c1coc(=O)c(Br)c1 | -10.2%
50 | Cc1ccc(NC(=O)c2sc3nc(N)c(C#N)cc3c2N)cc1 | 10.7%
51 | COc1ccc(/C=C2/C(=O)OCc3cc(OC)c(OC)cc32)c(OC)c1 | 0.8%
52 | Cc1ccc(C)c(NC(=O)C(OC(=O)c2ccc(C)s2)c2ccccc2)c1 (stereo not given) | 16.7%
53 | Cc1ccc(NC(=S)NC(=O)/C=C/c2ccc(Cl)cc2)cc1 | 7.2%
54 | C/C(=N\NC(=O)c1cc2c(s1)CCC(C)C2)c1cccnc1 (stereo not given) | 1.2%
55 | N#Cc1c(NC(=O)c2ccc(N3CCOCC3)c([N+](=O)[O-])c2)sc2c1CCCC2 | 2.3%
56 | CCCn1c(C)cc(/C=C(\C#N)C(=O)OCC(=O)Nc2cc(OC)c(OC)c(OC)c2)c1C | 5.7%
57 | COc1cccc(N(C(=O)C2COc3ccccc3O2)C(C(=O)NC2CCCCC2)c2ccc(O)cc2)c1 (stereo not given) | -5%
58 | Cc1ccc(Nc2nc(-c3sc(NC(=O)c4ccccc4)nc3C)cs2)cc1 | 16.8%
59 | COc1ccccc1N=Cc1c(O)c2ccccc2oc1=O | 6%
60 | O=C(Oc1ccc([N+](=O)[O-])cc1)c1ccc(Cl)c(S(=O)(=O)N2CCCCC2)c1 | 8.6%
